The values below come from PubChem BioAssay (NCI).

About 79,000 compounds went through this panel and 15% of them were active in at least one assay; those are over-represented in the sample as a whole. A number with no mark means an inactive call. Calls of active or inactive are those of the source. Cut-off read from the data, not from the text of the source: active = growth inhibition above about 70%; inactive = the rest.

Test [1] in a line: NCI Yeast Anticancer Drug Screen. Data for the rad50 strain (AID 155).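 Note: 0% = growth of vehicle-only cultures of the same strain.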 The conditions noted are these: S. cerevisiae rad50 strain growth inhibition; at 50.0 µM; hits give high values. The procedure, abridged: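 Growth of the mutant yeast was measured after compound exposure and referenced to vehicle-treated cultures.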
Test [2] is described as follows: NCI Yeast Anticancer Drug Screen. Data for the mec2-1 strain (AID 157). The conditions noted are these: S. cerevisiae mec2-1 strain, at 50.0 µM, hits give high values. The method, boiled down: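 Vehicle-treated cultures served as reference for growth inhibition of compound-exposed mec2-1 yeast.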
Test [3] can be described thus: NCI Yeast Anticancer Drug Screen. Data for the sgs1 mgt1 strain (AID 161).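 Note: 0% = growth of cultures given vehicle only.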 To be noted: S. cerevisiae sgs1 mgt1 strain, at 50.0 µM, hits give high values. The method, boiled down:
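Inhibition of yeast growth, normalised to vehicle-treated controls, is reported for a strain bearing genetic alterations in DNA damage repair.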

Test [4] is described as follows: NCI Yeast Anticancer Drug Screen. Data for the cln2 rad14 strain (AID 165).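 Note: 0% = growth equal to vehicle treated cultures.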 To be noted: S. cerevisiae cln2 rad14 strain, at 50.0 µM, hits give high values. The procedure, abridged:
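Each compound was tested on cln2 rad14 yeast. Inhibition of growth was calculated against vehicle-exposed controls.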

Test [5] can be described thus: NCI Yeast Anticancer Drug Screen. Data for the bub3 strain (AID 167). The conditions noted are these: S. cerevisiae bub3 mutant strain, at 50.0 µM, hits give high values. The procedure, abridged: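 Whole-cell yeast assay. The mutant strain was incubated with compounds, and growth inhibition was determined by comparison with vehicle-treated cells.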
Test [6] in a line: NCI Yeast Anticancer Drug Screen. Data for the mlh1 rad18 strain (AID 175). To be noted: S. cerevisiae mlh1 rad18 strain growth inhibition; at 50.0 µM; hits give high values. The method, boiled down: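 Vehicle-treated cultures served as the reference for growth inhibition in a yeast strain carrying DNA damage repair alterations exposed to each compound.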

On to `CCCCCCCCCCCc1cc(=O)n(-c2ccccc2)n1C`, for which the growth inhibition is 98.8% (active) in test [1]; 99.2% (active) in test [2]; 99.2% (active) in test [3]; 98.4% (active) in test [4]; 98.5% (active) in test [5]; 99% (active) in test [6].
On to `Nc1ccc(Cl)cc1C(=O)Oc1ccccn1`, for which the growth inhibition in test [1] was 6.9%; in test [2], -0.65%; in test [3] it was -6.25%; in test [4], -0.4%; in test [5], -5.5%; in test [6] it was -0.7%.
`CCC(=O)C(=O)C1CCCCC1=O` (stereo unspecified): the growth inhibition in test [1] was -2.4%; in test [2], -3.8%; in test [3], -2.5%; in test [4] it was -9.05%; in test [5], -17.6%; in test [6] it was -0.05%.
As to `NC(=O)C1CC(I)C2CC1C(=O)O2` (stereo unspecified), the growth inhibition in test [1] is 1.45%; in test [2], -4.3%; in test [3], -4.45%; in test [4] it was 4.3%; in test [5], 0.35%; in test [6], -6.5%.
Consider `CCC(C)C(=O)OC1C(=O)OC2CC3C(C)=CC(=O)C(O)C3(C)C3C4(O)OCC23C1C(C)C4O` (stereo unspecified), for which the growth inhibition was 90.3% (active) in test [1]; 93% (active) in test [2]; 90% (active) in test [3]; 91.3% (active) in test [4]; 90.6% (active) in test [5]; 92.1% (active) in test [6].
On to `C=CCOC(=O)Nc1ccc(C)c(NC(=O)OCC=C)c1`, for which the growth inhibition was -28.3% in test [1]; -45% in test [2]; -9.1% in test [3]; -25.5% in test [4]; -12.6% in test [5]; -33.1% in test [6].
In the case of `CCNC(=O)NCc1cccc2ccccc12`, the growth inhibition was -0.05% in test [1]; -8.15% in test [2]; -7.15% in test [3]; -74.2% in test [4]; 5.15% in test [5]; -1.6% in test [6].
With `CCN(CC)C(=S)N=N/C(C)=C1/C=CC=CN1O`, the growth inhibition in test [1] is 1.4%; in test [2] it was 0.4%; in test [3], 14.6%; in test [4], 13.6%; in test [5] it was 16.2%; in test [6] it was 74% (active).
Turning to `CC1CCOC(C)(Cc2ccccc2)O1` (stereo unspecified), the growth inhibition was -2.8% in test [1]; -3.05% in test [2]; -6.9% in test [3]; -58.8% in test [4]; -18.1% in test [5]; -10.9% in test [6].
On to `S=C(Cc1cccc2ccccc12)N1CCN(c2ccc(Cl)cc2)CC1`, for which the growth inhibition in test [1] is -17%; in test [2] it was -2.3%; in test [3] it was -16%; in test [4], -7.9%; in test [5], -9.95%; in test [6], -0.55%.
In the case of `NC(Cc1ccc(O)cc1)C(=O)OCc1ccccc1` (stereo unspecified), the growth inhibition in test [1] was -6.45%; in test [2], 0.5%; in test [3], 15.1%; in test [4] it was -11.2%; in test [5], 34.2%; in test [6], -3.75%.
For the molecule `CN(C)CCCC(O)c1cccc2ccccc12` (stereo unspecified), the growth inhibition in test [1] was 25.4%; in test [2], -12.6%; in test [3], 10.7%; in test [4], -4.65%; in test [5] it was 0.8%; in test [6] it was 24.4%.
In the case of `CCOC(=O)C1(C)CCCc2sc(N)c(C#N)c21` (stereo unspecified), the growth inhibition in test [1] is -42.4%; in test [2] it was -7.55%; in test [3] it was -11.1%; in test [4], -6.45%; in test [5], -14.2%; in test [6], 5.45%.
With `CC(=O)OC1CC2CCCCC2CC1[N+](C)(C)C` (stereo unspecified), the growth inhibition was 2.25% in test [1]; 7.3% in test [2]; 13.8% in test [3]; -1.15% in test [4]; 3.3% in test [5]; -35.8% in test [6].
Take `COC(=O)c1ccc(Cc2ccc(C(=O)OC)o2)o1`: the growth inhibition in test [1] is -9.05%; in test [2], 9.2%; in test [3], -5.25%; in test [4], -25.4%; in test [5], -8.35%; in test [6], -13.8%.
Turning to `Cc1ccc(NC(=O)c2cc3c(cc2Cl)Sc2nccn2S3(=O)=O)cc1`, the growth inhibition in test [1] is 21.7%; in test [2] it was 11.3%; in test [3] it was 12.7%; in test [4] it was -25.9%; in test [5], 11.4%; in test [6], 39.1%.
For the molecule `CN(C)C(=O)c1cc2ccccc2[nH]1`, the growth inhibition was 28.9% in test [1]; 16.4% in test [2]; 6.7% in test [3]; 12.8% in test [4]; 3.75% in test [5]; 20.2% in test [6].
As for `COc1ccccc1C(=O)Nc1c(C)cccc1Cl`, the growth inhibition in test [1] is -0.45%; in test [2], -25.9%; in test [3], -0.8%; in test [4], 0.4%; in test [5] it was -10%; in test [6], 7%.
Consider `OCC1CC(c2ccccc2)=NO1` (stereo unspecified), for which the growth inhibition in test [1] is -19.9%; in test [2], -11.1%; in test [3], -11.2%; in test [4] it was -20.2%; in test [5] it was -3.9%; in test [6] it was -17.6%.
On to `C=CCOCOC(C)C(=O)OCC` (stereo unspecified), for which the growth inhibition is -10.5% in test [1]; 6.6% in test [2]; -8.35% in test [3]; -26.7% in test [4]; -9.2% in test [5]; 6.45% in test [6].
Turning to `CC(C(N)=O)C(=O)c1ccccc1` (stereo unspecified), the growth inhibition in test [1] was 9.9%; in test [2], -12.4%; in test [3], -24.3%; in test [4] it was -7.15%; in test [5] it was -21.2%; in test [6], 0.15%.
As for `CCOC(CN(N=O)c1ccccc1C(C)C)OCC`, the growth inhibition in test [1] is -3.95%; in test [2] it was 8.9%; in test [3], 7%; in test [4] it was -21.9%; in test [5], 3.55%; in test [6], -4.25%.
With `Cn1c2c(c3ccccc31)CCN=C2C1CCCOC1=O` (stereo unspecified), the growth inhibition is -27.6% in test [1]; -54.2% in test [2]; -21.1% in test [3]; -17.5% in test [4]; -9.3% in test [5]; -39.1% in test [6].
In the case of `CCC(C)(C#N)OC(C)=O` (stereo unspecified), the growth inhibition in test [1] was -3.75%; in test [2], -26.6%; in test [3], -8.4%; in test [4], -6.85%; in test [5], 4.6%; in test [6], 8.45%.
With `CC(=O)N1OCCc2ccccc21`, the growth inhibition in test [1] is 8.2%; in test [2], -0.15%; in test [3], -6.65%; in test [4], -37.5%; in test [5] it was -5.5%; in test [6], -1.45%.
`CCCCCCCCCCN(CCCCCCCCCC)CC(O)c1cc(-c2ccc(Cl)cc2)nc2ccccc12` (stereo unspecified): the growth inhibition in test [1] was 25.6%; in test [2] it was 17.1%; in test [3], 39.4%; in test [4] it was 31.2%; in test [5], 34.6%; in test [6], 50.2%.
Consider `Nc1cnc(N)nc1`, for which the growth inhibition was -8.4% in test [1]; -18.8% in test [2]; -21.6% in test [3]; -24.4% in test [4]; 11.8% in test [5]; -17.2% in test [6].
Consider `COC(=O)C(Cc1nc2ccccc2[nH]c1=O)/C(=N\NC(C)(C)C)C(=O)Nc1c(C)cc(Br)cc1C` (stereo unspecified), for which the growth inhibition in test [1] is 17.2%; in test [2], -4.55%; in test [3] it was 5.9%; in test [4] it was -35.8%; in test [5], 3.7%; in test [6], -3%.
For `O=Cc1ccc(OCc2cccc([N+](=O)[O-])c2)cc1`, the growth inhibition in test [1] is 6.6%; in test [2], 27.1%; in test [3], 26.4%; in test [4] it was -2.6%; in test [5], 31.4%; in test [6] it was 47%.
Regarding `CC(=O)NNc1nc(C)c(C(=O)/C=C/c2ccccc2Cl)s1`, the growth inhibition in test [1] was 37.5%; in test [2], 16.1%; in test [3], 17.4%; in test [4], 19.4%; in test [5], 23.1%; in test [6], 43.5%.
In the case of `CCN=C(c1ccccc1)N(O)c1ccccc1`, the growth inhibition in test [1] was -10.7%; in test [2], 9.2%; in test [3], -3.15%; in test [4] it was 6.35%; in test [5] it was 7.7%; in test [6], -14.1%.
